Screens as filed in PubChem.
DAX1 inh-1 = inhibits human nuclear receptor DAX1; P51843; 340,000 compounds, 0.99% hits; HEK293 Gal4-DAX1 luciferase reporter, luminescence; inhibition, % at 6.75 µM;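 active = inhibition above the mean over all tested compounds plus 3 SD, cut at about 4.2% in these data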;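 also: 0% = DAX1-transfected cells with DMSO and 100% = empty-vector control cells with DMSO; inhibition shows as a rise in luminescence from relieved DAX1 repression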
Target sequence (P51843 207-470 limits assumed): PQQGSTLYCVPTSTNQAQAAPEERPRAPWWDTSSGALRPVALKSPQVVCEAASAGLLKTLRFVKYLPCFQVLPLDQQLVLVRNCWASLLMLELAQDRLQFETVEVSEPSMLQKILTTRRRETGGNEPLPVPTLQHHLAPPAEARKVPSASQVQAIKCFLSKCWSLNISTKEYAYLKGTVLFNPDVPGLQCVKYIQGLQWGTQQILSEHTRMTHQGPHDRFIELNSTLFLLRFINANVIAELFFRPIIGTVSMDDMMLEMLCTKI
hcDAF-12 act = activators of H. contortus DAF-12 nuclear receptor; HEK293 hcDAF-12 lit1-tk-luc reporter, luminescence; 0% DMSO, 100% Δ7-dafachronic acid; activation, % at 6.8 µM; 370,000 compounds, 1.4% hits; AID 652067;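 active = activation above the mean of all tested compounds plus 3 SD, cut at about 5.5% in these data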;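 also: 100% = response to 3 µM Δ7-dafachronic acid high control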
hgDAF12 agonist = activates the H. glycines DAF-12 receptor ligand-binding domain. HEK293 GAL4-hgDAF12 UAS-luciferase reporter, agonist luminescence; normalized to butyrate control. activation, % at 6.8 µM. 370,000 compounds, 1.8% hits;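 active = activation above a cutoff set at the mean of all screened compounds plus 3 SD, cut at about 10% in these data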;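 also: 0% = DMSO wells and 100% = sodium butyrate wells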
ssDAF-12 act = activates DAF-12 receptor from parasite S. stercoralis; HEK293 ssDAF-12/GRIP1 lit1-tk-luc reporter, luminescence; % of 3 µM dafachronic acid response; activation, % at 6.8 µM; 370,000 compounds, 1% hits;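 active = activation above the mean over all tested compounds plus 3 SD, cut at about 0.9% in these data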;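 also: 0% = DMSO-only wells and 100% = 3 µM delta7-dafachronic acid wells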
DAX1 inh-2 = blocks DAX1 repression of SF-1 activated StAR promoter; HEK293T StAR-luciferase reporter, SF-1/DAX-1 repression relief; inhibition, % at 6.8 µM; 370,000 compounds, 1.1% hits; AID 652010;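 active = inhibition above the mean over all tested compounds plus 3 SD, cut at about 3.6% in these data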;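 also: 0% = DAX-1 cells with DMSO and 100% = cells lacking DAX-1 with DMSO; higher inhibition means more luminescence from relief of DAX-1 repression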
SMARCA2 activ = increases SMARCA2 function in MMTV reporter cells | 370,000 compounds, 1% hits | MG213 cells, MMTV-luciferase reporter, dexamethasone, overnight | activation, % at 9.1 µM; in the data active = activation above about 7.8%;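 also: 0% = vehicle wells and 100% = reference activator wells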
* marks the source's active call; other numbers are inactive results; . = no result shown. Only some compounds are listed: those with a hit (about 4.8% of all), similar ones and a draw of the others.

SMILES | DAX1 inh-1 | hcDAF-12 act | hgDAF12 agonist | ssDAF-12 act | DAX1 inh-2 | SMARCA2 activ
O=C(O)c1ccc(-c2noc(-c3ccc(F)cc3)n2)cc1 | 0 | 5.7* | 13* | 0 | 2 | 6
COc1ccccc1Cc1c(-c2ccc(C#N)cc2)nc2ccc(Br)cn12 | . | 6.0* | 4 | -1 | 0 | 1
O=C(Cn1c(=O)oc2ccccc21)Nc1cccc(Cl)c1 | -1 | -1 | -1 | -1 | -1 | -4
Cc1nnc(NC(=O)c2ccc(-c3ccc(Cl)cc3)o2)s1 | 0 | -2 | -2 | -1 | 1 | 2
CCCC(=O)Nc1ccc(-c2cnc(-c3ccc(NC(=O)CCC)cc3)nc2)cc1 | 1 | 0 | 4 | -1 | 0 | -3
CC(=O)Nc1ccc(/C=C2\CCc3ccccc3C2=O)cc1 | 1 | 6.1* | 10 | -1 | 2 | 2
CCOC(=O)CC[C@@]1(C(=O)OCC)C[C@@H](CC(=O)N2CCOCC2)C(=O)N2CCCC=C21 | . | 0 | -2 | -1 | 0 | -3
CCOC(=O)N(C)c1c(CC)nc2c(OCc3cc(Cl)cc(Cl)c3)cccn12 | . | -2 | -4 | -1 | -3 | -5
Cc1ccc(C(=O)NC2CCCCN(Cc3cccc(Cl)c3)C2=O)c(C)c1 (stereo not drawn) | . | -2 | 2 | -1 | -1 | -1
CCC[C@H]1[C@@H](OC(=O)Oc2ccc([N+](=O)[O-])cc2)CC[C@@]23CCCN2C(=O)CCC[C@@H]13 | . | -1 | -1 | 0 | . | .
Cc1nc(NS(=O)(=O)c2ccccc2)sc1C(C)(C)C | 2 | 3 | -4 | -2 | 0 | -3
CC(CNC(=O)COC(=O)c1cccnc1Cl)c1ccccc1 (stereo not drawn) | -1 | 1 | 5 | 1.2* | 3 | -2
CCOC(=O)C(CCCCCCC(NC(C)=O)(C(=O)OCC)C(=O)OCC)(NC(C)=O)C(=O)OCC | 4.7* | 0 | 0 | -1 | 0 | 1
CCN(Cc1ccccc1)S(=O)(=O)c1cc(C(=O)NC2CCCCCC2)ccc1OC | -2 | 0 | -4 | -2 | -1 | -4
COc1ccccc1C(=O)Nc1ccccc1SC(=O)c1ccccc1OC | 4.3* | 4 | -2 | 0 | 0 | -2
CCOC(=O)c1[nH]c2c(c1C)C(=O)CC(c1ccc(F)cc1)C2 (stereo not drawn) | -1 | -2 | 3 | 1.2* | -3 | -2
O=C1[C@@H]2Cc3c([nH]c4ccccc34)C(c3ccccc3)N2C(=O)CN1CCO (stereo partly drawn) | 1 | 3 | 4 | -1 | 1 | 0
Cn1c(/C(C#N)=C(\O)c2ccc(Br)s2)nc2ccccc21 | 0 | 5 | 3 | 1.0* | 0 | 2
CC(OC(=O)c1ccc(OCC2CCCO2)cc1)C(=O)N(C)Cc1ccccc1 (stereo not drawn) | -1 | -2 | -1 | -1 | -1 | -1
COc1ccc(C(=O)CSc2ccc(-c3ccccc3)nn2)cc1 | 4.6* | -1 | -1 | -1 | 1 | 8
Cc1cc(C)n2ncc(C(=O)NCc3ccc(Cl)cc3)c2n1 | 1 | -2 | -4 | -2 | -1 | 3
COc1cc2nc(Nc3ccc(F)cc3)nc(N)c2cc1OC | 0 | -2 | -1 | -1 | 0 | 0
CSCCNC(=O)C1(C)CCN1C(=O)c1sccc1C (stereo not drawn) | . | 0 | 0 | -1 | -1 | -1
O=C(Nc1ccc(Cl)cc1Cl)c1cc2ccccc2o1 | 2 | 5 | 7 | 2.2* | 2 | 4
COc1ccc(-c2coc(CCC(=O)N3CCN(c4cc(C)ccc4C)CC3)n2)cc1 | 2 | 0 | -3 | -1 | -1 | -3
SMILES | DAX1 inh-1 | hcDAF-12 act | hgDAF12 agonist | ssDAF-12 act | DAX1 inh-2 | SMARCA2 activ
COc1cc(OC)cc(C(=O)NCC(=O)NCCN2C(=O)S/C(=C\c3ccc4c(c3)OCO4)C2=O)c1 | 0 | 1 | -2 | -1 | 0 | -1
O=C(NC(=S)NCc1nc2ccccc2[nH]1)c1ccccc1F | 2 | 6.3* | 8 | 0 | 2 | 4
Cc1cccc(NC(=O)c2ccccc2O)c1C | 1 | 5 | 5 | -1 | 0 | 5
CCOC(=O)c1cnc(SC)nc1N | 0 | -1 | 1 | -1 | 0 | -1
O=C(NCC1CCCCC1)c1ccc([N+](=O)[O-])cc1 | 10* | 0 | 3 | -1 | 0 | 1
COc1ccc(-c2cc3nc(CCl)[nH]c(=O)c3s2)cc1 | -2 | 5.9* | 12* | 0 | 3 | 2
CN1CCC(=NOc2ccc([N+](=O)[O-])cc2)CC1 | 4.7* | 0 | 10 | -1 | 2 | 6
Cc1[nH]n(-c2ccccc2)c(=O)c1/C=N/N(C)c1ccccc1 | 0 | 3 | 0 | 1.8* | 0 | 4
O=C(Nc1ccc(Br)cc1)c1cccc(OC(=S)N2CCOCC2)c1 | -2 | 0 | 0 | -1 | 0 | -3
O=C(CCc1ccccc1)NC(=S)Nc1ccccc1Br | 8.4* | -2 | 0 | -1 | 0 | 1
Cc1ccc(O)c(NC(=O)c2cc(-c3ccccc3)on2)c1 | 4.9* | 3 | 3 | -1 | 1 | 7.8*
O=C(Nc1nc2ccsc2c(=O)s1)c1ccc(F)cc1Cl | 7.8* | -1 | 5 | -2 | 1 | 7
O=C(Nc1cccc(Cl)c1)c1ccccc1 | 1 | 0 | 9 | -1 | 0 | 3
CCOc1cc(C)c(Cl)cc1S(=O)(=O)n1ccnc1 | . | -2 | 0 | 0 | 0 | -1
C/[N+]([O-])=C/c1c(OCc2ccccc2)ccc2ccccc12 | 1 | 2 | 3 | -1 | 1 | 1
Cn1c(=O)c2ncn(C)c2n(C)c1=O | 1 | -2 | -4 | -1 | 0 | -5
CC1Cc2[nH]c(=S)[nH]c(=O)c2C(C)O1 (stereo not drawn) | . | -1 | 2 | 0 | 2 | -2
COc1ccc2nc(SCC(=O)C(C)(C)C)[nH]c2c1 | 4.5* | 1 | 8 | -1 | 0 | 4
C#Cc1cccc(Nc2nc(NC(C)C)nc3ccsc23)c1 | . | -2 | -7 | -2 | -4 | -2
CC(C)NC(=O)N(C)C[C@H]1Oc2c(NC(=O)c3ccc(-c4nccs4)cc3)cccc2C(=O)N([C@@H](C)CO)C[C@H]1C | 1 | -2 | -3 | -1 | 0 | 0
COC(=O)CC1C(=O)NCCN1C(=O)CSc1nc2ccccc2s1 (stereo not drawn) | 1 | 4 | -1 | 1.2* | 1 | 1
CCN(CC(=O)NCc1ccc(F)cc1)C(=O)c1cc2ccccc2o1 | 1 | -2 | -1 | -1 | 0 | -3
Clc1ccc(CONc2ncnc3nonc23)c(Cl)c1 | 2 | 1 | 11* | -1 | 2 | 2
O=C(c1ccc(Cl)c(S(=O)(=O)N2CCOCC2)c1)N(Cc1ccco1)Cc1cccs1 | -2 | -1 | -3 | -1 | 0 | -4
CC1CCCC(C)N1/N=C/c1ccc(O)c(O)c1 (stereo not drawn) | 1 | 0 | -1 | -1 | 0 | 0
